Compound activity (PubChem BioAssay)
JMJD2E inh: qHTS Assay for Inhibitors of Human Jumonji Domain Containing 2E (JMJD2E); AID 2147, 2009; JMJD2E catalytic domain, FDH-coupled NADH fluorescence (FDH is formaldehyde dehydrogenase); Potency, µM (titrated, usually from 57.1 µM), inactives show at the highest dose activity change, negative = inhibition, usual class: inhibitors; actives 1.6% (n = 230,000); Lysine-specific demethylase 4E (Homo sapiens), B2RXH2;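 note: 0% = wells with enzyme and -100% = buffer wells without enzyme; nearly all actives have a fitted effect of over 50% in size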
Tau fluor cs: Counterscreen qHTS for Inhibitors of Tau Fibril Formation, Fluorescence Polarization; actives 0.93% (n = 280,000); AID 1463, 2008; tau K18 P301L Alexa594 fluorescence, heparin fibrillization; Potency, µM (series often up to 57.7 µM), without a hit: at the top dose activity change, negative = decrease; active = well fitted curve in the direction sought with a large enough effect; inconclusive = small, poorly fitted or top-dose-only effect, or another doubt; inactive = no such curve, though single readings can be large; an effect the other way counts as inactive or inconclusive; note: nearly all actives have a fitted effect of over 55% in size
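Human K18 P301L tau (15 uM unlabeled plus 0.24 uM Alexa 594-labeled, final) in 100 mM sodium acetate pH 7 was mixed with compound and 20 uM heparin and incubated 6 hr at 37 C.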
ALDH1A1 inh: qHTS Assay for Inhibitors of Aldehyde Dehydrogenase 1 (ALDH1A1); Purified ALDH1A1, NADH fluorescence, propionaldehyde substrate; actives 7.3% (n = 220,000); Aldehyde dehydrogenase 1A1 (Homo sapiens), P00352; Potency, µM (doses to about 75.3 µM), for inactives: top-dose activity, negative = inhibition, most hits filed as inhibitors; AID 1030, 2008;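 note: plate controls were no enzyme wells and a reference inhibitor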
HPGD inh: qHTS Assay for Inhibitors of HPGD (15-Hydroxyprostaglandin Dehydrogenase); 15-hydroxyprostaglandin dehydrogenase [NAD(+)] (Homo sapiens), P15428; purified HPGD, NADH fluorescence kinetic, PGE2 substrate; Potency, µM, inactives show top-dose activity change, negative = inhibition, usual class: inhibitors; actives 4.3% (n = 150,000)
Target sequence (P15428 whole entry, looked up): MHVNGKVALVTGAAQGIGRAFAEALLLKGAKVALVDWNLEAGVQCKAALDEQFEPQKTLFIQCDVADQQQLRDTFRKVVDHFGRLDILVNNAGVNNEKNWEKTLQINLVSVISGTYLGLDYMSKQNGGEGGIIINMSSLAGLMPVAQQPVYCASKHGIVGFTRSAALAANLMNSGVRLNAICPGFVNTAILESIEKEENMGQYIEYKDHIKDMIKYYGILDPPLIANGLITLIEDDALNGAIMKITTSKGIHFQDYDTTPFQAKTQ
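20 nM HPGD preincubated 15 min at room temperature with compound in 50 mM Tris-HCl pH 8, 0.01% Tween 20. Started with 1 mM NAD+ and 30 uM prostaglandin E2; NADH fluorescence (360/450 nm) read 5 times over 30-s intervals, last minus first.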
Tau fibril ThT: qHTS for Inhibitors of Tau Fibril Formation, Thioflavin T Binding | Microtubule-associated protein tau (Homo sapiens), P10636 | Potency, µM (titrated, usually from 57.4 µM), inactives show at the top dose activity, negative = inhibition, usual class: inhibitors | recombinant tau K18 P301L (four-repeat tau fragment), heparin-induced fibrillization, ThT fluorescence | actives 2.1% (n = 270,000); active = well fitted curve in the direction sought with a large enough effect; inconclusive = small, poorly fitted or top-dose-only effect, or another doubt; inactive = no such curve, though single readings can be large; an effect the other way counts as inactive or inconclusive; note: nearly all actives have a fitted effect of over 55% in size
Target sequence (P10636 561-689 P618L limits assumed): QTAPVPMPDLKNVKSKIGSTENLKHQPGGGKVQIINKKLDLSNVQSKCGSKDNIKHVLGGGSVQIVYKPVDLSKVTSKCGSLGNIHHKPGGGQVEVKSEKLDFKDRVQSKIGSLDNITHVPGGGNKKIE
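Heparin-induced fibrillization of the P301L-mutant K18 repeat-domain fragment of human tau was followed by ThT binding in quantitative high-throughput format.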
Tau fibril FP: qHTS for Inhibitors of Tau Fibril Formation, Fluorescence Polarization; AID 1468, 2008; K18 P301L tau heparin fibrillization, Alexa594 FP, 6 h; Potency, µM (top dose mostly 57.7 µM), for the others: at the top dose activity, negative = inhibition, hits mostly inhibitors; actives 0.39% (n = 280,000); active = well fitted curve in the direction sought with a large enough effect; inconclusive = small, poorly fitted or top-dose-only effect, or another doubt; inactive = no such curve, though single readings can be large; an effect the other way counts as inactive or inconclusive; note: nearly all actives have a fitted effect of over 55% in size
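Recombinant K18 P301L […], labeled with Alexa 594 at 0.24 uM over 15 uM unlabeled; heparin inducer 20 uM final; 37 C, 6 hr; FP endpoint.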
The depositor's hits bear a star; ? = inconclusive; / = no result given; [ ] = remark or other dose. An excerpt weighted towards active compounds, which were near 9.9% of everything screened. Unless noted, calls come from the whole dose curve; as a rule, active = well fitted inhibition curve with a large enough effect (not every such curve was filed as active); inconclusive = small, poorly fitted or top-dose-only effect, or another doubt; inactive = no such curve, though single readings can be large or run the other way. Unless noted, % is set by controls: 0 for no effect and ±100 for the full control effect; potency is the fitted concentration of half-maximal effect.

SMILES	JMJD2E inh	Tau fluor cs	ALDH1A1 inh	HPGD inh	Tau fibril ThT	Tau fibril FP
O=C(N/N=C\c1ccc([N+](=O)[O-])s1)c1cncc(Br)c1	-16%	?	6%	-4%	14µM*	13%
COc1ccc(S(=O)(=O)NNC(=O)c2cc3ccccc3o2)cc1	2%	-5%	-2%	-20%	-6%	-1%
CC1(C)OC(=O)C(=NNc2ccc(Cl)cc2)C(=O)O1	0%	-7%	3.2µM*	-27%	-13%	-7%
CCCC(=O)Nc1cccc(OCc2cc(=O)n3cccc(C)c3n2)c1	/	-5%	/	/	-6%	-8%
COC(=O)CCC(NC(=O)c1cc(-c2ccc3c(c2)OCCO3)oc1C)C(=O)OC (stereo unspecified)	-1%	-11%	20µM*	-20%	-18%	13%
CCOC(=O)CC(NC(=O)c1cc2cc(Br)cc(OC)c2oc1=O)c1ccc(OC)cc1 (stereo unspecified)	/	-10%	/	/	1%	0%
O=C(NCc1cccc(F)c1)c1noc2c1CCCC2	-6%	6%	?	20µM*	3%	-4%
COc1ccc(CNC(=O)C(c2ccco2)N(C(=O)c2ccccn2)c2ccccc2)cc1 (stereo unspecified)	6%	7%[2.34 µM]	?	/	-3%	9%
S=C(Nc1ccc2nccnc2c1)N1CCOCC1	?	-28%	-11%	/	25µM*	?
COC(=O)c1sccc1NC(=O)CSc1ccccc1NS(=O)(=O)c1ccccc1Cl	-20%	?	7.1µM*	-15%	-15%	-5%
O=C(NCc1ccc2c(c1)OCO2)c1cccnc1Cl	7%	-2%	2%	/	-3%	3%
O=C(NCc1ccco1)c1cccnc1Cl	0%	9%	?	?	-4%	0%
COc1cc2c(cc1OC)n(CC(=O)c1ccc(C)cc1C)c(=O)n1nc(CCn3nc(C)cc3C)nc21	/	-9%	/	/	-4%	-10%
Cc1csc(SCC(=O)NC23CC4CC(CC(C4)C2)C3)n1	1%	-7%	3%	28µM*	-8%	-1%
CC1CCCN(c2nc3c(c(=O)[nH]c(=O)n3C)n2Cc2ccccc2Cl)C1 (stereo unspecified)	-4%	10%	10µM*	-26%	-4%	1%
CCOC(=O)c1c(-c2ccccc2)csc1NC(=O)CSc1nnc(C)s1	-3%	-24%	-7%	-8%	?	-2%
Cc1ccc(/C=C/C(=O)N2CCc3ccccc3C2)cc1	-1%	-20%	0%	14µM*	?	0%
Nc1nc(-c2ccc3c(c2)NC(=O)CO3)cs1	-5%	-22%	3.2µM*	18µM*	?	-1%
COc1cc(C(=S)N2CCCCC2)ccc1OCC(=O)Nc1ccccc1Cl	-4%	-26%	-3%	/	?	-1%
Cc1[nH]c2ccccc2c1C(=O)CSc1nc2cc(S(=O)(=O)N3CCCCC3)ccc2o1	2%	?	-10%	-3%	-9%	?
O=c1nc2ccccc2c2n1CC(CN1CCN(c3ccccc3)CC1)N2 (stereo unspecified)	/	-9%	3%	/	-7%	-5%
Cc1ccc(/C=C/C(=O)Nc2nnc(SCc3ccc(C#N)cc3)s2)o1	?	-6%	-14%	-14%	-6%	-5%
O=C(CCN1CCCCC1)NNC(=S)NC(=O)c1ccc(Br)cc1	-1%	3%	28µM*	/	-8%	10%
O=C(NNC(=S)Nc1cccc(Cl)c1)c1ccccc1OC(F)F	-9%	-17%	25µM*	-12%	?	15%
COC(=O)C1=C(C)NC(=O)C1(NC(=O)c1ccc(Cl)cc1)C(F)(F)F (stereo unspecified)	/	11%	/	/	12%	3%
SMILES	JMJD2E inh	Tau fluor cs	ALDH1A1 inh	HPGD inh	Tau fibril ThT	Tau fibril FP
CCOc1ccccc1NC(=O)Cn1ccn(Cc2ccc(C)cc2)c(=O)c1=O	/	-17%	/	/	-11%	?
CCOCCCNC(=O)c1ccc2c(c1)ncn2C1CCCC1	11%	1%	?	18µM*	-11%	-9%
O=C(CN1CCN(Cc2ccc(F)cc2)C1=O)NCc1ccccc1	/	-11%	/	/	-7%	-13%
COC(=O)c1c(C)sc(-c2c(-c3ccc(F)cc3)[nH]c3[nH]c(=O)[nH]c(=O)c23)c1O	/	10µM*[quencher]	/	/	?	6%
CC(C)Oc1ccc(CNC(=O)c2ccc(CS(=O)c3cccc(Cl)c3)o2)cc1 (stereo unspecified)	/	-5%	/	/	-4%	7%
CCC(O)OC(O)CC (stereo unspecified)	/	/	7%	-3%	/	/
C=CC(C)N1C(=O)S/C(=C\c2ccc(N3CCOCC3)cc2C)C1=O (stereo unspecified)	-2%	-28%	?	-15%	?	?
CC(=O)Nc1nc(NC(C)=O)c2[nH]c(CO)nc2n1	/	/	14%[13.5 µM]	0%	/	/
CCc1nnc(SCc2ccc(OC)cc2)c2cc3sc(C)cc3n12	/	-9%	/	/	-13%	13%
Cc1[nH]c2ccccc2c1SCCNC(=O)c1ccc(Br)o1	-1%	?	-2%	14µM*	?	14%
Cc1cc(C)n(-c2ccc(Cl)c(C(=O)Nc3ccc(-c4nnc5n4CCCCC5)cc3)n2)n1	?	1%	1%	1.8µM*	-7%	10%
COc1ccc(CC(=O)NCc2cccs2)cc1	7%	5%	3%	-28%	-4%	-3%
COc1cccc(CNC(=O)CCc2c(C)nc3c(c2C)c(=O)n(C)c(=O)n3C)c1	/	-14%	/	/	-10%	-3%
Cc1nc(NC(=O)c2ccc(Cl)cc2)sc1-c1csc(Nc2cccc(F)c2)n1	?	13µM*[quencher]	?	-15%	7.1µM*	?
CC(Sc1ccc2c(c1)OCCO2)C(=O)Nc1ccc2c(c1)OCO2 (stereo unspecified)	2%	-1%	10µM*	-6%	-6%	1%
O=C(CC(NC(=O)C(F)(F)F)c1ccccc1)Nc1nnc(CCc2ccccc2)s1 (stereo unspecified)	-8%	-4%	17%	?	-4%	-1%
c1ccc(-n2nnc3c(N4CCOCC4)ncnc32)cc1	-3%	-13%	?	28µM*	-22%	-3%
O=C(/C=C/c1ccco1)NCC1CCCO1 (stereo unspecified)	-17%	-20%	22µM*	?	14µM*	?
